SW480 rerep: A quantitative high throughput screen for small molecules that induce DNA re-replication in SW480 colon adenocarcinoma cells | AID 624297, 2012 | actives 1.8% (n = 340,000) | Potency, µM (top dose mostly 46.1 µM), actives largely listed as activators | SW480 DNA re-replication, Hoechst DNA content imaging, 48 h; note: nearly all actives have a fitted effect of over 55% in size
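Image-based read-out: total Hoechst fluorescence of nuclei (405 nm excitation, 500-530 nm emission), with hits raising the fraction of high-intensity nuclei. SW480 colon cells incubated 48 hr with compounds at 37 C.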
BCR signal inh: qHTS Assay to Find Inhibitors of Chronic Active B-Cell Receptor Signaling | ABC-DLBCL IkBa-CBG/CBR reporter, luminescence ratio, 4 h | Potency, µM (titrated, usually from 46.1 µM), hits mostly inhibitors | actives 0.05% (n = 340,000) | AID 493014, 2011; active = well fitted inhibition curve with a large enough effect in the signal ratio, with a control signal flat, not every such curve was filed as active; inconclusive = small, poorly fitted or top-dose-only effect, or effect the other way, or a change in a side signal; the % refers to the signal ratio
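TMD8 human ABC-DLBCL cells with doxycycline-inducible IκBα–green luciferase fusion and unfused red luciferase, in 0.5% FBS medium; compounds up to 46 uM, 4 h at 37C. Green/red luminescence ratio, filter-overlap corrected, fitted to concentration-response curves.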
Giardia kill: Small Molecules that selectively kill Giardia lamblia: qHTS. Giardia lamblia trophozoite viability. actives 0.15% (n = 340,000). activity change, % at 7.66 µM, hits read low; in the data active = activity change below about -80%; inconclusive = between about -30% and that limit;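 note: parasites exposed to compound for two days anaerobically before the ATP read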
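Trophozoites 100 cells/well + cpd; 48 hrs, 37 deg C, anaerobic. ATPLite 1-Step added, 15-30 min RT, luminescence read (ATP-based viability).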
VP16 counter: VP16 counterscreen qHTS for inhibitors of ROR gamma transcriptional activity | Drosophila S2 Gal4-VP16 UAS-luciferase, luminescence, 20 h | AID 2546, 2010 | actives 3.5% (n = 310,000) | Potency, µM (series often up to 53.6 µM), actives largely listed as inhibitors;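 note: Gal4-VP16 expression switched on by copper sulfate through the metallothionein promoter; nearly all actives have a fitted effect of over 50% in size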
MCF10A rereplic: A quantitative high throughput screen for small molecules that induce DNA re-replication in MCF 10a normal breast cells; MCF 10A DNA re-replication, Hoechst nuclear intensity, 48 h; Potency, µM (highest dose often 46.1 µM), usual class: activators; actives 2.9% (n = 350,000); AID 624296, 2012; note: nearly all actives have a fitted effect of over 50% in size
RORg inh: qHTS for inhibitors of ROR gamma transcriptional activity. Potency, µM (series often up to 53.6 µM), hits mostly inhibitors. actives 5.4% (n = 310,000). AID 2551, 2010. Drosophila S2 Gal4-RORgamma UAS-luciferase reporter, 20 h; note: nearly all actives have a fitted effect of over 60% in size
Target sequence (P51450 whole entry, looked up, the tested form may be a part): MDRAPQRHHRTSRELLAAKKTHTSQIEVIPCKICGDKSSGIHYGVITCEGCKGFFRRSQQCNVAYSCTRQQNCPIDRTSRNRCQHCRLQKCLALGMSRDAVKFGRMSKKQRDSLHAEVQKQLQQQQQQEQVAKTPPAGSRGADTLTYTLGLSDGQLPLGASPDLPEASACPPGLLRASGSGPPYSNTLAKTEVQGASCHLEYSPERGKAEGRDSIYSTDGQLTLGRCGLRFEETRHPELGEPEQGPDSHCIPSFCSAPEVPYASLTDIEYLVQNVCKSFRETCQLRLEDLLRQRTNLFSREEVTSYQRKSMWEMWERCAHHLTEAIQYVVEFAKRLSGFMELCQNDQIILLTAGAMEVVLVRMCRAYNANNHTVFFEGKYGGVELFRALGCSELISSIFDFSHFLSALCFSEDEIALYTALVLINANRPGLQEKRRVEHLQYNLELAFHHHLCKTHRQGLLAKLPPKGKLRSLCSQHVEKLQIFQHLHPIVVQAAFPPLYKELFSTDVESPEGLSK
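Using a luciferase readout, inhibitors were identified by reduced reporter activity in Drosophila cells coexpressing a copper-inducible Gal4–ROR gamma fusion and UAS-driven Photinus luciferase, incubated 20 hr after 700 uM copper sulfate.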
Of the large screens only hits and unclear results are named; the others gave an inactive call. An excerpt weighted towards active compounds, which were near 8.3% of everything screened. Unless noted, calls come from the whole dose curve; as a rule, active = well fitted curve in the direction sought with a large enough effect; inconclusive = small, poorly fitted or top-dose-only effect, or another doubt; inactive = no such curve, though single readings can be large; an effect the other way counts as inactive or inconclusive.

O=C(NCCCN1CCCC1=O)c1cccc(S(=O)(=O)N2CCN(c3ccc(F)cc3)CC2)c1	none
COc1ccc(-c2nnc(NC(=O)c3ccc(F)cc3)o2)cc1	VP16 counter inconclusive, RORg inh 0.11µM
COc1ccc(OC)c(CNc2nc3ccccc3n2CCN2CCCCC2)c1	BCR signal inh inconclusive
S=C(NCCc1ccccc1)Nc1ccccc1Cl	VP16 counter 10µM, RORg inh 5.6µM
CCCCC[C@H]1CN(C2CCCCC2)C(=O)[C@@H]1CC(=O)NCc1ccccc1	MCF10A rereplic inconclusive
O=C(N/N=C/c1cn(-c2cccs2)nc1-c1ccccc1)c1ccccc1Br	BCR signal inh inconclusive, VP16 counter 6.3µM, RORg inh 5.6µM
Cn1nnc(NC(=S)NC(=O)c2cccc3ccccc23)n1	SW480 rerep inconclusive, Giardia kill inconclusive, VP16 counter 3.55µM, RORg inh 1.12µM
COc1ccc(Cl)cc1NC(=O)CN(C)CC(=O)Nc1ccccc1N1CCOCC1	SW480 rerep 5.2µM, BCR signal inh inconclusive, MCF10A rereplic inconclusive
CCn1c(C)nc2cc(C(=O)NNC(=O)c3ccc(C)cc3)ccc21	none (no result: VP16 counter, RORg inh)
C/C(=N\NC(=S)NCCc1ccccc1)c1cccc(Br)c1	BCR signal inh inconclusive, VP16 counter inconclusive, RORg inh 4.5µM
CCc1nc(N2CCC(C)CC2)c2oc3ccccc3c2n1	SW480 rerep inconclusive, VP16 counter inconclusive, MCF10A rereplic 18.4µM, RORg inh 11.2µM
Cc1cc(=O)[nH]c(N/N=C/c2ccccn2)n1	SW480 rerep 4.1µM, MCF10A rereplic inconclusive, RORg inh inconclusive
S=C(NCc1ccccn1)Nc1ccc(Br)cc1Cl	SW480 rerep inconclusive, VP16 counter inconclusive, RORg inh 7.1µM
O=c1[nH]c2ccccc2nc1/C=C(\O)C1CC1	none
COc1ccc(CNC(=S)N/N=C(\C)c2ccc(OC)cc2)cc1	BCR signal inh inconclusive, VP16 counter 5µM, RORg inh 6.3µM
CC(C)c1ccc(NC(=S)NC2CCCCCC2)cc1	SW480 rerep inconclusive, VP16 counter 15.8µM, MCF10A rereplic inconclusive, RORg inh 2.24µM
O=C(N/N=C/c1ccccc1)c1ccco1	BCR signal inh inconclusive
CC(=O)NCCC(=O)N1CCCC(N(C)CCc2ccccc2)C1 (centres undefined)	none
Cn1c(=O)c(NCCc2ccccc2)c2c3c(cccc31)C(=O)c1ccccc1-2	SW480 rerep 18µM, MCF10A rereplic 5.8µM
CC(=O)OCC(NC(=O)C(Cc1ccccc1)NC(=O)OC(C)(C)C)C1OC(n2cc(F)c(=O)[nH]c2=O)C(OC(C)=O)C1OC(C)=O (centres undefined)	none (no result: SW480 rerep, BCR signal inh, MCF10A rereplic)
COc1cc(/C=C/c2nc3ccccc3c(=O)[nH]2)cc(OC)c1OC	SW480 rerep 3.3µM, MCF10A rereplic 18µM
CCNC(=S)Nc1ccc(C)c(Cl)c1	VP16 counter inconclusive, RORg inh 7.08µM
CCOc1ccc(C2=Nn3c(nnc3-c3ccccc3OC)SC2)cc1	SW480 rerep 0.259µM, BCR signal inh inconclusive, MCF10A rereplic inconclusive
COc1cccc(C=NNc2nc3ccccc3s2)c1OC	SW480 rerep inconclusive, MCF10A rereplic inconclusive (no result: BCR signal inh, VP16 counter, RORg inh)
CC1=Nc2ccccc2/C1=C/c1sc(=O)n(CC(=O)N2CCCC2)c1O	BCR signal inh inconclusive
COc1ccc(OC)c(NC(=O)CCN2CCN(C)CC2)c1	none
C(=N\Nc1nc2ccccc2[nH]1)/c1ccc2c(c1)OCCO2	BCR signal inh inconclusive, VP16 counter inconclusive, RORg inh 5.6µM
O=C(NNC(=O)c1cccs1)c1ccco1	BCR signal inh inconclusive
Fc1ccc(-c2cnc3n2CCCCC3)cc1	RORg inh 11µM
CCOC(=O)N1CCN(C(=O)c2cc3c(s2)-c2ccc(Cl)cc2S(=O)(=O)C3)CC1	BCR signal inh inconclusive, MCF10A rereplic inconclusive
N#CN=c1snc(-c2ccccc2Cl)n1-c1ccc(F)cc1	none (no result: SW480 rerep, BCR signal inh, VP16 counter, MCF10A rereplic, RORg inh)
O=C(O)Cn1cc(/C=C/[N+](=O)[O-])c2ccccc21	none
O=C(NC(=S)NNC(=O)c1cccs1)c1ccco1	BCR signal inh inconclusive, VP16 counter inconclusive, RORg inh 2.82µM
COc1ccc(Cn2c(-c3ccc(C)cc3)c[n+]3ccccc23)cc1	VP16 counter 18µM, MCF10A rereplic inconclusive
O=C(CNC(=O)c1cccc(F)c1)N/N=C/c1cc(Br)ccc1OC(=O)/C=C/c1ccco1	SW480 rerep 5.17µM, VP16 counter 7.94µM, RORg inh 3.55µM
CN(C)c1ccc(-c2cc([C@H]3[C@@H]4C=CCC[C@@]4(C)C(=O)N3Cc3ccccc3)ccc2F)cc1	BCR signal inh inconclusive
COc1cc2c(cc1OC)CN(C(=S)Nc1cccc(Cl)c1C)CC2	RORg inh inconclusive
O=S1(=O)C2CC3CCC2(CN1Cc1ccccc1)O3 (centres undefined)	none (no result: SW480 rerep, BCR signal inh, MCF10A rereplic)
C=CCn1c(O)c(N=NC(=S)Nc2ccccc2F)c2ccccc21	BCR signal inh inconclusive, VP16 counter 1.8µM, RORg inh 0.79µM
N/C(=N\c1nc2ccccc2o1)NC(=O)c1ccccc1NC(=O)c1ccccc1	BCR signal inh inconclusive, VP16 counter inconclusive, MCF10A rereplic inconclusive
COc1ccc(OCc2cc(C(=O)NCC3CCOCC3)no2)c(Cl)c1	SW480 rerep inconclusive, BCR signal inh inconclusive
COc1ccc2nc(Nc3nc4cc5c(cc4s3)OCO5)sc2c1	SW480 rerep inconclusive, BCR signal inh inconclusive, VP16 counter 11µM, MCF10A rereplic inconclusive, RORg inh 4.5µM
Cc1cccc(NC(=O)CN2C(=O)N/C(=C/c3ccc(-c4cccc(C(=O)O)c4C)o3)C2=O)c1	none
CC(C)CCC[C@@H](C)[C@H]1CC[C@H]2[C@@H]3CC=C4CC(O)CC[C@]4(C)[C@H]3CC[C@]12C (some centres undefined)	none (no result: SW480 rerep, BCR signal inh, Giardia kill, MCF10A rereplic)
Cc1cccn2c(=O)c3cc(C(=O)NCCC4=CCCCC4)n(C)c3nc12	SW480 rerep inconclusive, MCF10A rereplic 9.2µM

High-throughput results from PubChem.
